The values that follow come from the supplement of paper PMC7380943.

Where a name gives a salt, the structure may show the parent alone. ± gives the standard deviation of the averaged measurements.
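For HR repair efficiency (tdTomato+ cells) relative to control in this document: compound given one day before doxycycline, which switches on I-SceI endonuclease expression to create double-strand breaks within the integrated reporter.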
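For NHEJ repair efficiency (GFP+ cells) relative to control in this document: compound given one day ahead of doxycycline, which switches on I-SceI endonuclease to cut the chromosomally integrated reporter and create DSBs.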

The first test has as its system CLZ3 (HCA2 human fibroblast dual HR-NHEJ reporter). Nature of the test: NHEJ repair efficiency (GFP+ cells) relative to control (log10 fold); higher = more non-homologous end joining. The following applies: 5 µM; doxycycline 0.5 ug/mL.
As for `COc1ccc(-c2oc3c(CC=C(C)C)c(O[C@@H]4O[C@H](CO)[C@@H](O)[C@H](O)[C@H]4O)cc(O)c3c(=O)c2O[C@@H]2O[C@@H](C)[C@H](O)[C@@H](O)[C@H]2O)cc1` [Icariine], the “NHEJ repair efficiency (log10)” value is -0.13. Consider `COC(=O)[C@H]1O[C@@H](Oc2cc3oc(-c4ccc(O)cc4)cc(=O)c3c(O)c2O)[C@H](O)[C@@H](O)[C@@H]1O` [Scutellarin Methyl Ester], for which the “NHEJ repair efficiency (log10)” value was -0.156. On to `O=C(CCc1ccc(O)cc1)c1c(O)cc(O)cc1O[C@@H]1OC(CO)[C@@H](O)[C@@H](O)C1O` (stereo partly drawn) [Phloridzin], for which the “NHEJ repair efficiency (log10)” value is -0.0404 ± 0.071. The same measure, in the same setting: to `CC1OC(OC2C(C)OC(OC(=O)C34CCC(C)(C)CC3C3=CCC5C6(C)CCC(OC7OC(C(=O)O)C(OC8OC(CO)C(OC9OC(CO)C(O)C(O)C9O)C(O)C8O)C(OC8OCC(O)C(O)C8O)C7O)C(C)(C=O)C6CCC5(C)C3(C)CC4)C(OC3OCC(O)C(O)C3OC3OCC(O)C(O)C3O)C2O)C(O)C(OC2OCC(O)C(O)C2O)C1O` (stereo not drawn) [Gypenoside] belongs 0.0642; to `CC1(C)CCC2(C(=O)OC3OC(CO)C(O)C(O)C3O)CCC3(C)C(=CCC4C5(C)CCC(OC6OC(C(=O)O)C(OC7OCC(O)C(OC8OC(CO)C(O)C(O)C8O)C7O)C(O)C6O)C(C)(C)C5CCC43C)C2C1` (stereo not drawn) [Oleanoside A], -0.111. Take `O=C(/C=C/c1ccc(O)c(O)c1/C=C/c1ccc(O)c(O)c1)O[C@H](Cc1ccc(O)c(O)c1)C(=O)O` [Salvianolic Acid A]: the “NHEJ repair efficiency (log10)” value came to 0.0713.

In the case of `O=C(/C=C/c1ccc(O)c(O)c1)OC1(C(=O)O)C[C@@H](O)C(O)[C@H](O)C1` (stereo partly drawn) [1-Caffeoylquinic Acid], the “NHEJ repair efficiency (log10)” value was -0.0477. On the same count and under the same terms, in the case of `COc1cc([C@H]2OC[C@H]3[C@@H]2CO[C@@H]3c2ccc(O[C@@H]3O[C@H](CO)[C@@H](O)[C@H](O)[C@H]3O)c(OC)c2)ccc1O[C@@H]1O[C@H](CO)[C@@H](O)[C@H](O)[C@H]1O` [PinoresinolDiglucoside] it was -0.0902. The same measure, in the same setting: to `CCCCCCCCCCCCCCCC(=O)O` [Palmitic Acid] belongs 0.0513. As to `C=C(C)[C@@H]1CC[C@]2(C(=O)O)CC[C@]3(C)[C@H](CC[C@@H]4[C@@]5(C)CCC(=O)C(C)(C)[C@@H]5CC[C@]43C)[C@@H]12` [Liquidambaric Acid], the “NHEJ repair efficiency (log10)” value is -0.0687. The same measure, in the same setting: in the case of `C=CCc1ccc(O)c(OC)c1` [Eugenol] it was 0.027. As for `CC(C)(C)NCC(O)c1ccc(O)c(CO)c1` (stereo not drawn) [Salbutamol Sulfate], the “NHEJ repair efficiency (log10)” value was -0.0861.

As to `C=C(C)C(=O)Cc1c(OC)ccc2ccc(=O)oc12` [Murrayone], the “NHEJ repair efficiency (log10)” value is 0.0921. Consider `COc1ccc(-c2cc(=O)c3c(O)c(OC)c(O)cc3o2)cc1` [Pectolinarigenin], for which the “NHEJ repair efficiency (log10)” value is -0.0149. `CCOC(=O)/C=C/c1ccc(O)c(O)c1` [Ethyl Caffeate]: the “NHEJ repair efficiency (log10)” value was determined as 0.0562.

With `CC(=O)O[C@@H]1CC[C@@]2(C)[C@@H](CC[C@]3(C)[C@@H]2C(=O)C=C2[C@@H]4[C@@H](C)[C@H](C)CC[C@]4(C)CC[C@]23C)[C@@]1(C)C(=O)O` [3-Acetyl-11-Keto-Beta-Boswellic Acid], the “NHEJ repair efficiency (log10)” value is -0.179.

In the case of `CC(CC(=O)C[C@@H](C)[C@H]1CC(=O)[C@@]2(C)C3=C(C(=O)C[C@]12C)[C@@]1(C)CCC(=O)C(C)(C)[C@@H]1C[C@@H]3O)C(=O)O` (stereo partly drawn) [Ganoderic Acid D], the “NHEJ repair efficiency (log10)” value amounted to 0.113.

A further test shares this test system. Briefly: HR repair efficiency (tdTomato+ cells) relative to control (log10 fold); higher = more homologous recombination. The following applies: 5 µM; doxycycline 0.5 ug/mL.
Consider `CC[C@H](C)[C@@H]1NC(=O)[C@@H]2CCCN2C(=O)[C@@H]2CCCN2C(=O)[C@@H]2CCCN2C(=O)[C@H](CC(C)C)NC(=O)CNC(=O)CNC(=O)[C@H](Cc2ccccc2)NC1=O` [Heterophyllin B], for which the “HR repair efficiency (log10)” value came out at 0.0454.

As for `O=C(O)[C@H]1O[C@@H](Oc2cc(O)c3c(=O)cc(-c4ccc(O)cc4)oc3c2)[C@H](O)[C@@H](O)[C@@H]1O` [Apigenin-7-O-Glucronide], the “HR repair efficiency (log10)” value was found to be 0.161. In the case of `O=C(O)[C@H]1O[C@@H](Oc2cc3oc(-c4ccccc4)cc(=O)c3c(O)c2O)[C@H](O)[C@@H](O)[C@@H]1O` [Baicalin], the “HR repair efficiency (log10)” value stood at 0.053. On to `O=C1/C(=C2\Nc3ccccc3C2=O)Nc2ccccc21` [Indigotin], for which the “HR repair efficiency (log10)” value was -0.105. The same measure, in the same setting: to `C=C(CC[C@@H](C(=O)O)[C@H]1[C@H](O)C[C@@]2(C)C3=C(CC[C@]12C)[C@@]1(C)CC[C@H](OC(C)=O)C(C)(C)[C@@H]1CC3)C(C)C` [Pachymic Acid] belongs 0.0591; to `C[C@@H]1O[C@@H](O[C@H]2[C@H](O[C@H]3CC[C@@]4(C)[C@@H](CC[C@]5(C)[C@@H]4CC=C4[C@@H]6CC(C)(C)CC[C@]6(C(=O)O[C@@H]6O[C@H](CO[C@@H]7O[C@H](CO)[C@@H](O)[C@H](O)[C@H]7O)[C@@H](O)[C@H](O)[C@H]6O)CC[C@]45C)[C@]3(C)CO)OC[C@H](O)[C@@H]2O)[C@H](O)[C@H](O[C@@H]2O[C@H](CO)[C@@H](O)[C@H](O)[C@H]2O)[C@H]1O` [Macranthoidin A], 0.0324; to `O=c1c(O[C@@H]2O[C@H](CO)[C@@H](O)[C@H](O)[C@H]2O[C@@H]2O[C@H](CO)[C@@H](O)[C@H](O)[C@H]2O)c(-c2ccc(O)c(O)c2)oc2cc(O)cc(O)c12` [Baimaside], 0.114. On the same count and under the same terms, to `OCC1=C[C@@H](O)[C@]2(O[C@@H]3O[C@H](CO)[C@@H](O)[C@H](O)[C@H]3O)C=CO[C@@H](O[C@@H]3O[C@H](CO)[C@@H](O)[C@H](O)[C@H]3O)[C@H]12` [Melittoside] belongs 0.096.

Consider `COc1cc(CCC(C)=O)ccc1O` [Zingerone], for which the “HR repair efficiency (log10)” value stood at 0.257. The same measure, in the same setting: in the case of `Oc1cc(O)c2c(c1)O[C@H](c1cc(O)c(O)c(O)c1)[C@H](O)C2` [(-)Epigallocatechin] it was -0.0527; in that of `CC1OC(OC2C(OC3CCC4(C)C(CCC5(C)C4CC=C4C6CC(C)(C)CCC6(C(=O)OC6OC(COC7OC(CO)C(O)C(O)C7O)C(O)C(O)C6O)CCC45C)C3(C)CO)OCC(O)C2O)C(O)C(O)C1O` (stereo not drawn) [Dipsacoside B], 0.00385 ± 0.11; in that of `OC[C@H]1NC[C@H](O)[C@@H](O)[C@@H]1O` [1-Deoxynojirimycin], 0.0442.

`O=C(/C=C/c1ccc(O)c(O)c1)O[C@@H](C(=O)O)[C@@H](O)C(=O)O` [Caftaric Acid]: the “HR repair efficiency (log10)” value is -0.0835. On the same count and under the same terms, to `C[C@@H]1O[C@@H](OC[C@H]2O[C@@H](Oc3cc(O)c4c(c3)O[C@H](c3ccc(O)cc3)CC4=O)[C@H](O)[C@@H](O)[C@@H]2O)[C@H](O)[C@H](O)[C@H]1O` [Narirutin] belongs -0.053; to `COc1cc2c(cc1OC)[C@@H](Cc1ccc(Oc3cc(C[C@@H]4c5cc(OC)c(OC)cc5CCN4C)ccc3O)cc1)N(C)CC2` [Dauricine], -0.294; to `COc1cc2ccc(=O)oc2cc1OC` [Scoparone], 0.0853.

On to `C=C1[C@H]2CC[C@]3([C@@H]1O)[C@H]1C[C@@H]4C5(C)CCCC4([C@@H]1N(CC)C5)[C@@H]3[C@H]2O` [Denudatine], for which the “HR repair efficiency (log10)” value worked out at 0.0616. For the molecule `O=C(O)c1cc(O)c2c(c1)C(=O)c1cccc(O)c1C2=O` [Rhein], the “HR repair efficiency (log10)” value was -0.07. Turning to `C[C@H]1[C@H](OC(=O)CCC(=O)O)O[C@@H]2O[C@@]3(C)CC[C@H]4[C@H](C)CC[C@@H]1[C@@]24OO3` [Artesunate], the “HR repair efficiency (log10)” value was -0.241. On to `CC(C)C(C)C(O)C(O)C(C)C1CCC2C3COC(=O)C4CC(O)C(O)CC4(C)C3CCC12C` (stereo not drawn) [Brassinolide], for which the “HR repair efficiency (log10)” value is -0.073. Still for that read-out and setting: to `COC(=O)[C@@]1(C)CC[C@]2(C(=O)O)CC[C@]3(C)C(=CC[C@@H]4[C@@]5(C)C[C@H](O)[C@H](O)[C@@](C)(CO)[C@@H]5CC[C@]43C)[C@@H]2C1` [Phytolaccagenin] belongs 0.0241; to `C/C(=C\C(=O)CC(C)C(=O)O)[C@H]1CC(=O)[C@@]2(C)C3=C(C(=O)C[C@]12C)[C@@]1(C)CC[C@H](O)C(C)(C)[C@@H]1C[C@@H]3O` (stereo partly drawn) [Ganoderenic Acid B], 0.021; to `CCCCCCCCC[C@H](O)CC(=O)CCc1ccc(O)c(OC)c1` [10-Gingerol], 0.0717. Regarding `COc1ccc(-c2oc3c(CC=C(C)C)c(O[C@@H]4O[C@H](CO)[C@@H](O)[C@H](O)[C@H]4O)cc(O)c3c(=O)c2O[C@@H]2O[C@@H](C)[C@H](O)[C@@H](O)[C@H]2O)cc1` [Icariine], the “HR repair efficiency (log10)” value was -0.0902. The same measure, in the same setting: to `COC(=O)[C@H]1O[C@@H](Oc2cc3oc(-c4ccc(O)cc4)cc(=O)c3c(O)c2O)[C@H](O)[C@@H](O)[C@@H]1O` [Scutellarin Methyl Ester] belongs -0.014; to `O=C(CCc1ccc(O)cc1)c1c(O)cc(O)cc1O[C@@H]1OC(CO)[C@@H](O)[C@@H](O)C1O` (stereo partly drawn) [Phloridzin], 0.0182 ± 0.039. On the same count and under the same terms, in the case of `CC1OC(OC2C(C)OC(OC(=O)C34CCC(C)(C)CC3C3=CCC5C6(C)CCC(OC7OC(C(=O)O)C(OC8OC(CO)C(OC9OC(CO)C(O)C(O)C9O)C(O)C8O)C(OC8OCC(O)C(O)C8O)C7O)C(C)(C=O)C6CCC5(C)C3(C)CC4)C(OC3OCC(O)C(O)C3OC3OCC(O)C(O)C3O)C2O)C(O)C(OC2OCC(O)C(O)C2O)C1O` (stereo not drawn) [Gypenoside] it was 0.115; in that of `CC1(C)CCC2(C(=O)OC3OC(CO)C(O)C(O)C3O)CCC3(C)C(=CCC4C5(C)CCC(OC6OC(C(=O)O)C(OC7OCC(O)C(OC8OC(CO)C(O)C(O)C8O)C7O)C(O)C6O)C(C)(C)C5CCC43C)C2C1` (stereo not drawn) [Oleanoside A], 0.164. Still for that read-out and setting: in the case of `O=C(/C=C/c1ccc(O)c(O)c1/C=C/c1ccc(O)c(O)c1)O[C@H](Cc1ccc(O)c(O)c1)C(=O)O` [Salvianolic Acid A] it was 0.0119; in that of `O=C(/C=C/c1ccc(O)c(O)c1)OC1(C(=O)O)C[C@@H](O)C(O)[C@H](O)C1` (stereo partly drawn) [1-Caffeoylquinic Acid], 0.0171. `COc1cc([C@H]2OC[C@H]3[C@@H]2CO[C@@H]3c2ccc(O[C@@H]3O[C@H](CO)[C@@H](O)[C@H](O)[C@H]3O)c(OC)c2)ccc1O[C@@H]1O[C@H](CO)[C@@H](O)[C@H](O)[C@H]1O` [PinoresinolDiglucoside]: the “HR repair efficiency (log10)” value is -0.138.
